For 36 targets, log2 fold change results are on record in the supplement of paper PMC10849652.

The full data set covers some 7,900 targets. This sample favours those with a hit. About 0.6% of all pairs of compound and target were hits. Unmarked numbers belong to inactive results.

Sequence of UniProt Q9Y5P4 (Q9Y5P4 whole entry, looked up): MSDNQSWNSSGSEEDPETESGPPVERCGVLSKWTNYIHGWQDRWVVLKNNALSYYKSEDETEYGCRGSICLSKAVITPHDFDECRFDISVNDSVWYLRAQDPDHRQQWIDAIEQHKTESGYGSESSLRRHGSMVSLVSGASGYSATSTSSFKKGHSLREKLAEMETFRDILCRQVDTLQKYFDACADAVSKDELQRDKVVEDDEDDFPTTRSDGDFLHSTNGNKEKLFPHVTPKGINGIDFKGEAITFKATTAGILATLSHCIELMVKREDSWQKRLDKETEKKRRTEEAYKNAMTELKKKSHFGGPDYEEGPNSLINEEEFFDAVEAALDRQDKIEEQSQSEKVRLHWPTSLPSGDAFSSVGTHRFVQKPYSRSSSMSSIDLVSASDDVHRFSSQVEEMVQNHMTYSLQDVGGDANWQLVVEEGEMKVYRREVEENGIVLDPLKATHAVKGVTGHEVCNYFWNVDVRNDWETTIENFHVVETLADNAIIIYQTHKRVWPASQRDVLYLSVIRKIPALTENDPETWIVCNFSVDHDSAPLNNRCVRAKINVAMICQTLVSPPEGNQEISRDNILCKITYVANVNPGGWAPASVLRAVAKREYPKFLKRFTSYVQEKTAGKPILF
Sequence of UniProt P19784 (P19784 whole entry, looked up): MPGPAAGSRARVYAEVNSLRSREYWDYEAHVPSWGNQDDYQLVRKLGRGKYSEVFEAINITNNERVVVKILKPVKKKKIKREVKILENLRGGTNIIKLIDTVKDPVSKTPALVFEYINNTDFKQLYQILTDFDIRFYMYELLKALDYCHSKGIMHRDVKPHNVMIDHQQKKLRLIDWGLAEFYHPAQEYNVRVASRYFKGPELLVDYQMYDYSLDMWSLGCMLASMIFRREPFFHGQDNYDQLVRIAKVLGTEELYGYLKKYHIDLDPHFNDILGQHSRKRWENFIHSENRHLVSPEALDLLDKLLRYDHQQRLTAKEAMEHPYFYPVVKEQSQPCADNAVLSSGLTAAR
Sequence of UniProt P41240 (P41240 whole entry, looked up): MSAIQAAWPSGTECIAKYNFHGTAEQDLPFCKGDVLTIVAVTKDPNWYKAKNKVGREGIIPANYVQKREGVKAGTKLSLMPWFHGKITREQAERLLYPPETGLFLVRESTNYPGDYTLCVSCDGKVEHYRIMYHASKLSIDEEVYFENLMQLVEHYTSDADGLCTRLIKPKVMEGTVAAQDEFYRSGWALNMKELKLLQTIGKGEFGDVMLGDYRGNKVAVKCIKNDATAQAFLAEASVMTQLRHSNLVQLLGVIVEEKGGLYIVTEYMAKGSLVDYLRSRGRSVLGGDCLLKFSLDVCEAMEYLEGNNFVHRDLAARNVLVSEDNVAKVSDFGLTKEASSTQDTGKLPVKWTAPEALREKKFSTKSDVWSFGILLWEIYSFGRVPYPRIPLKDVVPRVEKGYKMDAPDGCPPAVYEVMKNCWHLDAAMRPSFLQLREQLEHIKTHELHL
Sequence of UniProt Q99653 (Q99653 whole entry, looked up): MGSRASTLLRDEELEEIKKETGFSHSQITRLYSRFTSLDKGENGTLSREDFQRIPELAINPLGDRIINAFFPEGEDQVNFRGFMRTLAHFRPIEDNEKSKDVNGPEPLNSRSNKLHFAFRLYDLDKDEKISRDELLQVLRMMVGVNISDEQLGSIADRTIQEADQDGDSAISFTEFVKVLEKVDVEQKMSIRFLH
Sequence of UniProt Q96CF2 (Q96CF2 whole entry, looked up): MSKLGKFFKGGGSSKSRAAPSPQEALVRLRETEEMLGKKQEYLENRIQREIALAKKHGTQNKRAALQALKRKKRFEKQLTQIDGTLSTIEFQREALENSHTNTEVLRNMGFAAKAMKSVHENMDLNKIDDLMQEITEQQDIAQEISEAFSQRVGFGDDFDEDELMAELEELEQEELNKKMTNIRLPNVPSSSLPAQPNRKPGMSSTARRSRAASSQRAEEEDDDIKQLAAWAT
Sequence of UniProt O95319 (O95319 whole entry, looked up): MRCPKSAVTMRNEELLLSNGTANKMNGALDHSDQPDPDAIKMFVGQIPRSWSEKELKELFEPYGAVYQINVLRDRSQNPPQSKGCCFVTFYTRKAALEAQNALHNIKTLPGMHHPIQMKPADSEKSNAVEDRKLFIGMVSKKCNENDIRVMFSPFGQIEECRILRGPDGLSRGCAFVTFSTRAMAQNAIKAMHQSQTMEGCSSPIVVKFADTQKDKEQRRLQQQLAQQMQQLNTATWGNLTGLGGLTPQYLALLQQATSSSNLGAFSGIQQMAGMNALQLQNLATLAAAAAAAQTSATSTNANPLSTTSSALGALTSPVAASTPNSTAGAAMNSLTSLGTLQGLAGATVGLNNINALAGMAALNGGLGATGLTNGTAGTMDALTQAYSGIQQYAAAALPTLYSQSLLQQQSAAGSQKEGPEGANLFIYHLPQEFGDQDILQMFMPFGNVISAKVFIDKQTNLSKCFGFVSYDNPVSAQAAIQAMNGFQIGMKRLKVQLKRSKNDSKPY
Sequence of UniProt Q5VT25 (Q5VT25 whole entry, looked up): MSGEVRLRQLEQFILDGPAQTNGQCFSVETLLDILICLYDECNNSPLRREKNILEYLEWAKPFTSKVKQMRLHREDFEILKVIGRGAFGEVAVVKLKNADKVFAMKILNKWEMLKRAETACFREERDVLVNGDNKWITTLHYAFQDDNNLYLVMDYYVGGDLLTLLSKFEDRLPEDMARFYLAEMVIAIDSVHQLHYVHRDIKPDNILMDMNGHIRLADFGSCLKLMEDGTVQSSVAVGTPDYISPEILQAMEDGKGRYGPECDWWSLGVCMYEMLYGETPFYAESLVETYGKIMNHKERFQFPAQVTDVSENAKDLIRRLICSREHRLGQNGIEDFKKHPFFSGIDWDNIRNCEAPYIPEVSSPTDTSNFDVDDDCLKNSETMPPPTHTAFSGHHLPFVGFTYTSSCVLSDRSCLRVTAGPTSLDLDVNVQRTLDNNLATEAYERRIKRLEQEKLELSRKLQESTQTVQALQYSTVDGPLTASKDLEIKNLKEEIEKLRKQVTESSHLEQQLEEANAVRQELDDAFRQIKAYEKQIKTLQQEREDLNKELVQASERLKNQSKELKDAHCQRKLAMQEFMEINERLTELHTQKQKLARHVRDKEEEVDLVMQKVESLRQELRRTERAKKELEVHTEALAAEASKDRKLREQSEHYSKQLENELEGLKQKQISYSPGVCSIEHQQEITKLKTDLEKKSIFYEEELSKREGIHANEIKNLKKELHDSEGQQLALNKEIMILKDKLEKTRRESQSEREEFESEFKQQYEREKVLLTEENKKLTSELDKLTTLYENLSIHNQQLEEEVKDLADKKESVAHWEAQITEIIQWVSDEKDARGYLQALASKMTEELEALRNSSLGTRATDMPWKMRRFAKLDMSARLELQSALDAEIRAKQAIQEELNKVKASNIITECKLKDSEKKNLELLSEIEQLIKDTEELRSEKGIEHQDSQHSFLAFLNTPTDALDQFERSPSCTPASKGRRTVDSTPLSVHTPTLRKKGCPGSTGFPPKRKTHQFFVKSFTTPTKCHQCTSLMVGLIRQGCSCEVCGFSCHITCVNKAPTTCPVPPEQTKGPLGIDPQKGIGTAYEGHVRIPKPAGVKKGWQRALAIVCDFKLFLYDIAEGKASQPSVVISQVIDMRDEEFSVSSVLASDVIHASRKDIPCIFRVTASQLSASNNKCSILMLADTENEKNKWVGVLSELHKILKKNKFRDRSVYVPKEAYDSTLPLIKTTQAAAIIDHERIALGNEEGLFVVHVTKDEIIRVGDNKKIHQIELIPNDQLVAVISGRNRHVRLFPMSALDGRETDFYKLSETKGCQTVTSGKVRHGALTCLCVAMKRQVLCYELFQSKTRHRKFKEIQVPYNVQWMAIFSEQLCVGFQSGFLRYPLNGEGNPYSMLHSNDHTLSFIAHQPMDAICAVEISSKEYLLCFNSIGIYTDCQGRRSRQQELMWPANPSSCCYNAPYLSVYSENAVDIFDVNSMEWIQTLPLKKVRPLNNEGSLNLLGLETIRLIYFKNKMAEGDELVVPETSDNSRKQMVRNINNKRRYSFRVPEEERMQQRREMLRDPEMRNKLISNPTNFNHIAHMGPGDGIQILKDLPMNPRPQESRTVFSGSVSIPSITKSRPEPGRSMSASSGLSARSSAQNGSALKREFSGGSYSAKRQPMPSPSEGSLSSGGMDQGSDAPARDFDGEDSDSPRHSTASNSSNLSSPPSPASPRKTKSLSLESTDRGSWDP
Sequence of UniProt P60033 (P60033 whole entry, looked up): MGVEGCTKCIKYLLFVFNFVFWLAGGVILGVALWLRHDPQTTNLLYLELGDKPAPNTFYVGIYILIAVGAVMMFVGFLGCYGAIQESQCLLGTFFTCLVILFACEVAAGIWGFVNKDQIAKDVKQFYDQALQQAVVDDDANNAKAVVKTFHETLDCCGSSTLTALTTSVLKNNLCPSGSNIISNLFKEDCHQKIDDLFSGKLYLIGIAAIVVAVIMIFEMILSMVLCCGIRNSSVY
Sequence of UniProt P86791 (P86791 whole entry, looked up): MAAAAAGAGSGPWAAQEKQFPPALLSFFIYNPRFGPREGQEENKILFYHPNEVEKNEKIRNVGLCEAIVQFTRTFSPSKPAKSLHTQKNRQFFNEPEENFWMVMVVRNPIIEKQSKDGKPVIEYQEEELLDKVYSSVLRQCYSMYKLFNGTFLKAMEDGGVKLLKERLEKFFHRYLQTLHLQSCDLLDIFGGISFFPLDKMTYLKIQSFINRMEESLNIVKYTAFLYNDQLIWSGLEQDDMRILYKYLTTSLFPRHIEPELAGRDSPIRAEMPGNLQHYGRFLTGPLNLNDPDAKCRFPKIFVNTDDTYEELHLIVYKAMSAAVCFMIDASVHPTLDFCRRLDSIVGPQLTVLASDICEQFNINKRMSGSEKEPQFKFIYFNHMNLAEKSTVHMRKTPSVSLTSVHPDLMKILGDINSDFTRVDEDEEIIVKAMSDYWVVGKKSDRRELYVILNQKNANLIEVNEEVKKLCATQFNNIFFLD
Sequence of UniProt Q8NHZ8 (Q8NHZ8 whole entry, looked up): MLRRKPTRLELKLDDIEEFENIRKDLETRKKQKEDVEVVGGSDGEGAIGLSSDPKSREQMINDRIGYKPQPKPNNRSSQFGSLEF

Compound in this assay: CO[C@H]1C[C@@H]2CC[C@@H](C)[C@@](O)(O2)C(=O)C(=O)N2CCCC[C@H]2C(=O)O[C@H]([C@H](C)C[C@@H]2CC[C@H](n3cnnn3)[C@H](OC)C2)CC(=O)[C@H](C)/C=C(\C)[C@@H](O)[C@@H](OC)C(=O)[C@H](C)C[C@H](C)/C=C/C=C/C=C/1C [zotarolimus]
Put plainly: log2 fold change, soluble protein after heating vs DMSO (PISA); higher = thermal stabilisation; K562 cells, 10 uM, 30 min; active = over 0.2 and 3.5 SD of the protein, either way, in both replicates (recomputed). The method in brief:
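Quantification of soluble protein used TMTpro 16plex LC-MS/MS, with channel sums equalised. Samples were the supernatant after 21,000xg for 90 min of pooled aliquots from K562 cells (2×10^6 cells/mL) treated with 10 μM compound for 30 min, heated for 3 min over 48°C-58°C, and extracted in PBS with 0.5% NP-40 at 4°C. Values, from duplicates, describe thermal stability against control samples on a log2 fold-change scale.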
For the target CHP1 (UniProt Q99653), the log2 fold change is 0.058.
Consider CES2 isoform 4 (UniProt O00748), for which the log2 fold change is 0.078.
On to CPT2 (UniProt P23786), for which the log2 fold change is 0.798 (active).
For CNN2 (UniProt Q99439) the value was -0.002; for CBX5 (UniProt P45973), 0.029.
For CNOT4 isoform 6 (UniProt O95628) the value was -0.023; for CD55 isoform 7 (UniProt P08174), 0.001.
Consider CPT1A (UniProt P50416), for which the log2 fold change was 0.118.
For CD81 (UniProt P60033) the value was 0.003; for CRK (UniProt P46108), 0.144; for CSK (UniProt P41240), 0.007.
For CELF2 isoform 3 (UniProt O95319) the value was -0.035.
For CDK5RAP3 isoform 4 (UniProt Q96JB5) the value was 0.026; for CSNK2A2 (UniProt P19784), -0.003; for CCZ1 (UniProt P86791), 0.044.
As to CBR1 (UniProt P16152), the log2 fold change is 0.071.
For the target CHAMP1 (UniProt Q96JM3), the log2 fold change was 0.07.
With CHMP4C (UniProt Q96CF2), the log2 fold change is -0.028.
With CBS (UniProt P35520), the log2 fold change was 0.044.
Consider COX15 (UniProt Q7KZN9), for which the log2 fold change is 0.005.
For CDAN1 (UniProt Q8IWY9) the value was 0.008; for CDC26 (UniProt Q8NHZ8), -0.011; for COPS3 (UniProt Q9UNS2), -0.004.
For CALCOCO2 isoform 4 (UniProt Q13137) the value was -0.044; for CASP10 isoform 4 (UniProt Q92851), 0.062.
For C9orf72 (UniProt Q96LT7) the value was -0.115; for CSNK2A1 (UniProt P68400), -0.015.
On to CCNB1 (UniProt P14635), for which the log2 fold change was -0.009.
For CHCHD1 (UniProt Q96BP2) the value was -0.001.
For CERT isoform 3 (UniProt Q9Y5P4) the value was 0.2.
For CCDC9 (UniProt Q9Y3X0), the log2 fold change is -0.11.
For CAMKK2 (UniProt Q96RR4) the value was -0.077.
For COMT (UniProt P21964) the value was 0.034.
With CCNK isoform 4 (UniProt O75909), the log2 fold change was 0.163.
For CDC42BPA isoform 6 (UniProt Q5VT25) the value was 0.081; for C9orf64 (UniProt Q5T6V5), 0.038.
